EWS-Fli inh – blocks EWS/Fli oncoprotein-driven transcription; A673 NR0B1-luciferase reporter, viability-normalised; actives 0.67% (n = 350,000); AID 651661; inhibition, % at 12.6 µM;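 active = mean inhibition of at least 50% after viability correction, with every replicate also passing that limit; inconclusive = mean reaches 50% but only one of two replicates passes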;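 note: firefly luciferase signal divided by Alamar Blue viability fluorescence both relative to DMSO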
PAX8 inh HTS – inhibitors of PAX8 transcriptional activity in RMG-I cells; RMG-I TPO-luciferase reporter, SteadyGlo, 24 h; inhibition, % at 12.6 µM; actives 1.2% (n = 360,000); AID 652154;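 active = mean replicate inhibition at least 60% with every replicate also reaching 60%; inconclusive = only one of the two criteria is met; inactive = mean below 60% and not all replicates reaching 60%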;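 note: luciferase light reporting Pax8 driven TPO promoter activity; plate controls were median of neutral control wells for no effect and mitoxantrone controls for full effect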
LGR2 inh – blocks bursicon-induced cAMP signaling via Drosophila LGR2; HEK293 LGR2, CRE-luciferase, bursicon-stimulated, 4 h; actives 0.35% (n = 380,000); inhibition, % at 9.99 µM; AID 720647;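 active = drop in luminescence signal, shown as inhibition above about 50% in the replicate tests, limit read from the data, passing the limit was not always enough; inconclusive = probably only some replicates passing the limit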;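 note: agonist challenge used bursicon conditioned medium at about half maximal strength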
F508del corr – CFTR F508del correction in bronchial cells; activity (quench increase), % at 7.58 µM; actives 0.36% (n = 350,000); CFBE cells, YFP halide quenching; stimulated with forskolin plus potentiator P3; % fluorescence drop versus neutral controls;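 active = mean added fluorescence quench of at least 8% versus neutral control, with both replicates also reaching 8%; inconclusive = only one of the mean or replicate conditions met; inactive = mean below 8% and not both replicates reaching 8%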;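 note: cells transiently co-express mutant CFTR-F508del with the halide-sensitive YFP; corrector assay measuring rescue of mutant channel to the surface after 24 h compound exposure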
DNA binding – binds DNA displacing acridine orange. AID 720586. actives 2% (n = 640). shares compounds with EWS-Fli inh. AC35, µM (doses to about 68 µM), without a hit: at the top dose activity change, negative = DNA binding. salmon sperm DNA acridine orange fluorescence polarization;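 active = fitted curve reaches a 35% signal fall AC35 below twice the sample's top valid tested dose, actives reach about 48 µM in these data; inactive = the rest, including activity in the rising direction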;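 note: lower polarization ratio signals compound binding to DNA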
Active calls of the source: *; ? = inconclusive; / = not tested or not shown; [ ] = remark or other dose. Only some compounds are listed: those with a hit (about 1.8% of all), similar ones and a draw of the others.

SMILES | EWS-Fli inh | PAX8 inh HTS | LGR2 inh | F508del corr | DNA binding
O=C(NCc1ccc(F)cc1)N1[C@H]2CC[C@@H]1C=C(c1ccc(F)cc1OCc1ccccc1)C2 | 54* | -22 | 20 | 2 | -9%
Cc1cc(C=O)c(C)n1-c1ccc2c(c1)OCO2 | -15 | 9 | -25 | 0 | /
CCOc1ccc(-c2noc(CCC(=O)O)n2)cc1 | 54* | -22 | -15 | 1 | -5%
O=C1CCCC2=C1C(c1ccccn1)Nc1ccc(C(=O)c3ccccc3)cc1N2 (configuration not stated) | 80* | 3 | 4 | / | -6%
C/C=C/c1cnc2c(c1)C(=O)N([C@@H](C)CO)C[C@H](C)[C@H](CN(C)C(=O)NC1CCCC1)O2 | -22 | / | 1 | 0 | /
S=C(NCCN1CCOCC1)Nc1ccccc1Cl | 83* | 9 | 2 | / | 0%
C[C@H](CO)N1C[C@H](C)[C@H](CN(C)Cc2ccccc2C(=O)O)Oc2ncc(C#CC3CC3)cc2C1=O | -7 | / | 5 | -3 | /
Cc1nnc(SCc2ccccc2)nc1-c1ccccc1 | -143 | -203 | -52 | -1 | /
CN(CC(=O)Nc1cccc2ccccc12)C(=O)c1cccc(S(=O)(=O)N(C)C)c1 | 1 | 11 | -4 | 1 | /
COC(=O)Cc1[nH]n(-c2nc3ccccc3s2)c(=O)c1C(C)=Nc1ccc(C)cc1 | 77* | -29 | 53* | -3 | 4%
CCCNC(=O)N(C)C[C@@H]1Oc2ncc(-c3ccccc3)cc2C(=O)N([C@H](C)CO)C[C@H]1C | 0 | / | 6 | 2 | /
CCCCOc1ccc(CSc2ncn[nH]2)cc1 | / | -144 | / | / | /
C[C@H]1CN([C@@H](C)CO)S(=O)(=O)c2ccc(C#CC(C)(C)O)cc2O[C@@H]1CN(C)Cc1ccc(-c2ccccc2)cc1 | 68* | / | 54* | -5 | 4%
C[C@H](CO)N1C[C@H](C)[C@H](CN(C)Cc2ccc(C(=O)Nc3ccccc3N)cc2)OCCCC[C@H](C)Oc2ccc(N(C)C)cc2C1=O | 9 | -19 | / | 2 | /
CC1(C)CC2CC(C)(CN2C(=O)C23CCC(C)(C(=O)C2)C3(C)C)C1 (configuration not stated) | / | -13 | 0 | / | /
CN(C)CC1CCC/C(=C\c2ccc(OC(=O)/C=C/c3ccccc3)cc2)C1=O (configuration not stated) | -5 | / | 2 | -1 | /
CC(NC(=O)c1ccco1)c1nc(-c2ccc(C(C)(C)C)cc2)no1 (configuration not stated) | 78* | -38 | -16 | -1 | -22%
COc1ccc(CCNC(=O)Cn2nc(C)c3c(C)n(-c4ccccc4)nc3c2=O)c(OC)c1 | -5 | 12 | 8 | 2 | /
COc1ccc(NC(=O)c2cc3ccccn3n2)cc1 | 25 | -41 | 27 | -1 | /
CN1c2ccc(-c3ccc(F)cc3)cc2[C@@H]2[C@@H](CCN2S(=O)(=O)c2cccc(F)c2)[C@@H]1CO | 4 | -7 | -10 | 1 | /
Cc1cc(NC(=O)CN2C(=O)c3ccccc3C2=O)no1 | 5 | 16 | -1 | 0 | /
CN1C(=O)c2cc(NC(=O)c3ccc(Cl)cc3)ccc2OC[C@@H]2O[C@@H](CC(=O)NCc3cccc(F)c3)CC[C@H]21 | 61* | 33 | 12 | 1 | 6%
O=C1c2ccccc2C(=O)c2c1cccc2-n1nnc2ccccc21 | 14 | -2 | -16 | 3 | /
Cc1ccc(/C=C/C(=O)N2CCN(S(=O)(=O)c3c(C)c(C)cc(C)c3C)CC2)o1 | 85* | 15 | 7 | / | 0%
O=C1C(=O)N(CCS(=O)(=O)c2ccccc2)c2ccccc21 | 61* | -10 | 15 | -1 | -10%
SMILES | EWS-Fli inh | PAX8 inh HTS | LGR2 inh | F508del corr | DNA binding
C[C@@H]1CCCCO[C@H](CN(C)C(=O)Nc2ccc(F)cc2)[C@@H](C)CN([C@H](C)CO)C(=O)c2cc(N(C)C)ccc2O1 | 3 | 6 | -5 | -2 | /
COc1cc2c(cc1OC)C(C)N(C(=O)c1cc(Cl)nc(Cl)c1)CC2 (configuration not stated) | 56* | 14 | -24 | 2 | 1%
Cc1nc2ncccn2c1-c1csc(Nc2ccc(O)cc2)n1 | 58* | -20 | 0 | / | 9%
CS(=O)(=O)Nc1ccc2c(c1)[C@H]1C[C@H](CC(=O)NC3CCCCC3)O[C@H](CO)[C@H]1O2 | -6 | 6 | 4 | 1 | /
C[C@H](CO)N1C[C@H](C)[C@@H](CN(C)Cc2cccnc2)Oc2cc(C#CC3CCCCC3)ccc2S1(=O)=O | 36 | / | -24 | 0 | /
CCN1/C(=C/C=C/c2oc3ccc(-c4ccccc4)cc3[n+]2CC)Oc2ccc(-c3ccccc3)cc21 | 90* | 98* | 37 | -35 | 22µM*
CCCCCCCCCCCCCCCCn1cc[n+](C)c1 | 73* | 99* | / | -4 | -17%
C=CC[n+]1c(-c2ccc(C)cc2)csc1Nc1ccc(NC(C)=O)cc1 | 62* | 8 | -39 | -1 | -6%
COc1ccc(C(C)(O)c2nc(-c3cccc(F)c3)cs2)cc1 (configuration not stated) | 53* | 18 | 2 | -1 | 2%
CCNC(=O)C[C@@H]1CC[C@H]2[C@@H](COc3ccc(NC(=O)c4cc(C)on4)cc3C(=O)N2C)O1 | -1 | -4 | 3 | 2 | /
O=C(NC[C@@H]1N[C@@H](CO)[C@H]1c1ccc(C2=CCCCC2)cc1)c1cccc(F)c1 | 59* | 5 | -4 | 3 | 0%
CCCNC(=O)N1[C@H](C#N)[C@H](c2ccc(C#Cc3cccc(F)c3)cc2)[C@H]1CO | 61* | 20 | 4 | 2 | -1%
C=C1C(=O)O[C@@H]2[C@H]1[C@@H](OC(=O)/C(C)=C/C)C/C(C)=C\C(=O)/C=C(\C)[C@@H]2O | 73* | 98* | 55* | 9.7* | -6%
Nc1ccn([C@@H]2O[C@H](CO)[C@@H](O)C2O)c(=O)n1 (some centres not stated) | 51* | 25 | 28 | 4 | -7%
CN(C)c1ncnc2c1ccn2C1OC(CO)C(O)C1O (configuration not stated) | 63* | ? | 23 | -4 | 14%
COc1cc(NC(=O)Cn2ccsc2=N)cc(OC)c1 | 11 | 15 | 9 | 1 | /
CCOc1ccc(OCc2ccc(C(=O)NN=Cc3ccc[nH]3)cc2)cc1 | 57* | 34 | 8 | 4 | 0%
CCNC(=O)c1cc2c(c(-c3cccc(-c4cccc(OC)c4)c3)n1)[C@H](CCO)N([S@@](=O)C(C)(C)C)C2 | 63* | 49 | -10 | 7 | -13%
O=C(CNC(=O)Cc1ccccc1)N=Nc1c(O)n(Cc2ccc3c(c2)OCO3)c2ccccc12 | 66* | 4 | -14 | 1 | -7%
CCCN1[C@H](C(=O)N2CCOCC2)[C@@H](CO)[C@@H]2Cn3c(ccc(-c4ccccc4F)c3=O)[C@@H]21 | -3 | 15 | 7 | -1 | /
COCC(=O)Nc1ccc2c(c1)[C@@H]1C[C@@H](CC(=O)NCc3ccc(-c4ccccc4)cc3)O[C@@H](CO)[C@@H]1O2 | 60* | 42 | 1 | 0 | 6%
COc1ccccc1NC(=O)C(C)OC(=O)/C(=C/c1ccccc1)NC(C)=O (configuration not stated) | 10 | -2 | -19 | 2 | /
C=C1C(=O)OC2C1CCC(C)C1C=CC(=O)C12C (configuration not stated) | 56* | 75* | 0 | -7 | 7%
COc1ccc(C(=O)NNC(=S)NC(=O)/C=C/c2cccs2)cc1 | 2 | 8 | 29 | 0 | /
OC[C@@H]1[C@@H](c2ccc(C#CC3CC3)cc2)[C@H]2CN(CCC(F)(F)F)CCCCN12 | -7 | -9 | / | 1 | /

Screening data (PubChem BioAssay)
